Shown are actives, neighbours in structure and some others; about 1.5% of the full set was active somewhere.
uPA generation = qHTS for Inhibitors of Cell Surface uPA Generation | cell surface uPA generation assay, qHTS | Potency, µM (top dose mostly 38.3 µM), without a hit: at the highest dose activity change, negative = inhibition, actives largely listed as inhibitors | 0.31% of 330,000 active | AID 540303, 2011; active = well fitted inhibition curve with a large enough effect; inconclusive = small, poorly fitted or top-dose-only effect; inactive = no such curve, though single readings can be large or run the other way; tested in mouse RAW 264.7 cells; note: potency is the fitted concentration of half-maximal effect; % is set by controls: 0 for no effect and ±100 for the full control effect; nearly all actives have a fitted effect of over 55% in size
Nrf2 activator = qHTS of Nrf2 Activators; AREc32 ARE-luciferase reporter (MCF7-derived line), luminescence, 24 h; AID 624171, 2012; Potency, µM (doses to about 46.1 µM), for inactives: at the highest dose activation, actives largely listed as activators; 0.31% of 410,000 active; note: potency is the fitted concentration of half-maximal effect; % of control where 0% means no effect; nearly all actives have a fitted effect of over 65% in size
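Reporter line AREc32 (ARE-Fluc), seeded overnight in OPTI-MEM with 5% FBS; compound pin-transferred, 24 hr at 37 deg C, 5% CO2; luminescent read-out.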
IL-2 act = qHTS of IL-2 Activators | IL-2 activation reporter assay, cell-based qHTS; stimulated with anti-CD3/CD4/CD28 beads; in transgenic mouse T cells | 0.065% of 360,000 active | AID 652025, 2013 | activation, % (series mostly up to about 46 µM); in the data active = activation above about 50%; inconclusive = mostly about 30% to 49%; note: 0% is about no effect
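Readout is EGFP and DsRed signal by fluorescent plate cytometry after 18 h at 37 degrees C. Transgenic mouse T cells (750/well) received compound for 60 min before bead stimulation (anti-CD3, anti-CD4, anti-CD28); memory T cells served as non-tolerant control.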
a7 integrin act = qHTS for Activators of Integrin-Mediated Alleviation for Muscular Dystrophy; alpha7betagal myoblasts, beta-gal FDG fluorescence, 48 h; 0.064% of 350,000 active; Potency, µM (top dose mostly 38.3 µM), for inactives: at the highest dose activation, most hits filed as activators;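 note: potency is the fitted concentration of half-maximal effect; 100% = response of the positive control SU9516; nearly all actives have a fitted effect of over 60% in size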
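alpha7betagal+/- myoblasts (passage 13, 250/well) treated 48 h at 37C with compounds at 1:260 dilution of DMSO stock. Lysed, then beta-galactosidase activity read as FDG fluorescence (ex 480/em 540) after 30 min, with pre-read for autofluorescence.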
ALOX12 inh = Primary qHTS assay for inhibitors of human arachidonate 12S-lipoxygenase (ALOX12): Round 2 | Polyunsaturated fatty acid lipoxygenase ALOX12 (Homo sapiens), P18054 | purified 12hLO, xylenol orange hydroperoxide absorbance | Potency, µM (highest dose often 108 µM), without a hit: top-dose activity change, negative = inhibition, most hits filed as inhibitors | 1.1% of 580,000 active; note: potency is the fitted concentration of half-maximal effect; % is set by controls: 0 for no effect and ±100 for the full control effect
Target sequence (P18054 whole entry, looked up): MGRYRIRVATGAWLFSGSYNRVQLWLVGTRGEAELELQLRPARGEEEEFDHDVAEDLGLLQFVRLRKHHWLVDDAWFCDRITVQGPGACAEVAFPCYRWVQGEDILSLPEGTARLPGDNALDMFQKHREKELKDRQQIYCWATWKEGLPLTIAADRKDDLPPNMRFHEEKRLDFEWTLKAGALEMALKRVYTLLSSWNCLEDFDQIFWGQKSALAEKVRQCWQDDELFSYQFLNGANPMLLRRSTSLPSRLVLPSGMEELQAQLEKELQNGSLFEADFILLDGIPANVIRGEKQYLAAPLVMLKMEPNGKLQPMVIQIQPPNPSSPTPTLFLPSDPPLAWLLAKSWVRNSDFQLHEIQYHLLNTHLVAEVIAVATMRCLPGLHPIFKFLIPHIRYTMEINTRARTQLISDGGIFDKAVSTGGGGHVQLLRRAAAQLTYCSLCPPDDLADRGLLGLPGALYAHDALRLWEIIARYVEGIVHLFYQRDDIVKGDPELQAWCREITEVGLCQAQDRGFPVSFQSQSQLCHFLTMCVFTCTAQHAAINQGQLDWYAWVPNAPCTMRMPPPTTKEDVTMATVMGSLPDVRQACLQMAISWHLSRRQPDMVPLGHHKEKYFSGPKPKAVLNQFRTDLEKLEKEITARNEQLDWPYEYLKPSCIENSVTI
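Purified human 12hLO (150 nM final) in 25 mM Hepes, 0.01% Triton X-100, pH 7.0 was preincubated 15 min at room temperature with compound. Then 40 uM arachidonic acid was added, 30 min. Hydroperoxide was read by Fe-XO absorbance ratio 573/405 nm.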
The depositor's hits bear a star; ? = inconclusive; · = no result given; [ ] = remark or other dose. Unless noted, calls come from the whole dose curve; as a rule, active = well fitted curve in the direction sought with a large enough effect; inconclusive = small, poorly fitted or top-dose-only effect, or another doubt; inactive = no such curve, though single readings can be large; an effect the other way counts as inactive or inconclusive.

SMILES	uPA generation	Nrf2 activator	IL-2 act	a7 integrin act	ALOX12 inh
CN1CCN(c2ccnc(-c3cccnc3)n2)CC1	·	·	·	·	-14%
Cc1cc(C)n(CC(=O)N[C@@H]2CN(Cc3ccccc3)C[C@H]2CN(C)C)c(=O)n1	·	·	·	·	51%
O=C(Nc1nnc(-c2ccccc2Cl)o1)c1ccco1	·	13µM*	5	20%[7.66 µM]	17%
O=C(O)c1ccc(/C=N/Nc2cccc(C(F)(F)F)c2)cc1	13%	4%	0	0%	45µM*
Fc1ccc(-[n+]2nc(Nc3ccccc3)sc2-c2c(Cl)cccc2Cl)cc1	?	8%	-1	-41%	?
CCOC(=O)C1CCCN(C(=O)C2COC3(CCCCC3)N2C(=O)c2cc(F)cc(F)c2)C1 (configuration not stated)	·	·	·	·	59%
Cc1ccc(C)c(-c2csc(Nc3ccc(S(N)(=O)=O)cc3)n2)c1	·	·	·	·	-29%
COC1CCCN(c2ncnc3c2CCN(C(=O)c2ccoc2)CC3)C1 (configuration not stated)	·	·	·	·	-9%
COc1ccc(C(C(=O)O)N2CCN(Cc3csc(C)n3)CC2)c(C)c1 (configuration not stated)	·	·	·	·	22µM*
CCc1ccc(Nc2n[n+](-c3ccccc3)c(-c3c(Cl)cccc3Cl)s2)cc1	13µM*	-3%	-1	-43%	?
CCCC(=O)Nc1nn2c(-c3ccccc3)nnc2s1	·	·	·	·	-9%
CSc1cccc(NC(=O)Cn2c(-c3cccc(Cl)c3)nc(C)c(CCO)c2=O)c1	·	·	·	·	0%
CC(=O)c1cccc(NC(=O)Nc2cccc(-c3nnc(Cc4ccc5c(c4)OCO5)o3)c2)c1	·	·	·	·	-13%
COc1ccc(/C=C2\SC(=O)N(CCCC(=O)Nc3cc(Cl)ccc3C(=O)O)C2=O)cc1	1%	-2%	3	28%	35µM*
O=C(Nc1ccccc1)c1c2c(nc3ccccc13)CCC2	·	·	·	·	35µM*
C=CCOc1cccc(-c2nnc(CCC(=O)NC(C)CC)c(=O)[nH]2)c1 (configuration not stated)	·	·	·	·	17%
CCOC(=O)C1CCN(C(=O)c2c(C)oc3c2C(=O)c2ccccc2C3=O)CC1	?	-4%	-1	-7%	?
Cc1ccc2oc(=O)c(/C=C(\O)C(C)(C)C)nc2c1	-19%	?	0	-35%	-11%
O=C1NC[C@@H](CCCCN2C[C@H](Cc3ccc(O)cc3)N(CC3CCCCC3)C(=O)C2=O)N(CC2CCCCC2)C1=O	·	0%	0	·	22µM*
COc1ccc(-c2nc(-c3ccccn3)no2)cc1	1.4µM*	-3%	-3	10%	2%
Cc1ccc(NC(=O)CSc2nc(O)cc(=O)n2-c2ccc(C)cc2)cc1	10%	0%	-1	-28%	2.2µM*
O=C(Nc1nc(-c2cc(Cl)sc2Cl)cs1)c1ccccc1	-2%	10µM*	1	2%	-22%
CCc1ccc(C(=O)NNc2ccc(F)cc2)cc1	0%	3%	1	3%	85%
Cc1ncc(CO)c(/C=N/NC(=O)c2cc3c(s2)CCCC3)c1O	6.3µM*	-1%	0	-29%	-3%
O=C(N/N=C/C(Cl)=C\c1ccccc1)c1cnccn1	-12%	16µM*	-2	-45%	0%
SMILES	uPA generation	Nrf2 activator	IL-2 act	a7 integrin act	ALOX12 inh
CC(C)(C)c1ccc(-c2cc(C[C@H]3CNCC[C@H]3CC(=O)N3CCC(n4c(=O)[nH]c5ccccc54)CC3)no2)cc1	·	·	·	·	32µM*
COC(=O)c1cccc(-n2sc3ccccc3c2=O)c1	-25%	23%	-1	-40%	1.3µM*
CCCN1CCN(C(=O)c2c(C)oc3c2CN(Cc2ccc(C)cc2)CC3)CC1	·	·	·	·	13µM*
COc1ccc2oc(/C=C/N(C)C)c(C(=O)c3ccc(Cl)cc3)c2c1	·	0%	-5	-11%	7.1µM*
C/C(=N/Nc1ccc2ccccc2c1)c1ccccc1	·	·	·	·	2µM*
CCN(CC)c1ccc(-c2sc(Nc3ccccc3)n[n+]2-c2ccc(F)cc2)cc1	5%	8%	2	-6%	?
CCn1ccc(C(=O)N2CC3CC(C2)[C@H]2CCCC(=O)N2C3)n1 (some centres not stated)	·	·	·	·	24%

From PubChem
